Test in all cases: NCI-60 one-dose screen, 48 h (100 = growth as untreated, 0 = no growth, -100 = all killed)
Common to all, as to conditions: 10 µM unless noted

Experiment [1] deals with HCT-15 colon.
Experiment [2] relates to HT29 colon.
Experiment [3] relates to SNB-75 CNS.
The subject of experiment [4] is SNB-19 CNS.
In experiment [5] the test system is U251 CNS.
Experiment [6] relates to PC-3 prostate.
The subject of experiment [7] is SK-MEL-5 melanoma.
The test system of experiment [8] is UACC-62 melanoma.
The test system of experiment [9] is LOX IMVI melanoma.
In experiment [10] the test system is SK-MEL-28 melanoma.

The panel holds about 83,000 compounds, 20% with a hit somewhere; the sample as a whole holds those more often.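 Growth was measured after 48 h exposure to one concentration of compound in 96-well plates. Values under 10 count as active.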 Values without a mark were called inactive. Calls of active or inactive are those of the source.

For `CC(C)(C)OC(=O)N1C=C/C(=C\Cn2cc(-c3ccccc3)nn2)CC1`, the growth is 86.9% in experiment [1]; 99.1% in [2]; 78.8% in [3]; 73.1% in [4]; 91.8% in experiment [5]; 82.7% in experiment [6]. Moreover, the growth in experiment [7] is 36.7%; in experiment [8], 65.6%; in experiment [9] it was 76.9%; in experiment [10], 72.7%.

As for `Cc1cc(C)c(O)c(CNCCCNCc2cc(C)cc(C)c2O)c1`, the growth was 34.9% in [1]; 70.9% in [2]; 59.6% in [3]; 68.9% in experiment [4]; 51.3% in experiment [5]; 64.8% in experiment [6]. For the same compound, the growth in [7] is 61.9%; in experiment [8], 12.6%; in experiment [9], 39.8%; in experiment [10], 62.4%.

For `Cn1ncc2c(Nc3ccc(O)cc3)nc(Cl)nc21`, the growth is 97% in [1]; 102% in experiment [2]; 95% in experiment [3]; 106% in experiment [4]; 99.3% in [5]; 119% in experiment [6]. In addition, the growth in [7] is 100%; in experiment [8], 82.6%; in experiment [9] it was 95.7%; in experiment [10] it was 114%.

Turning to `CCOc1ccc(S(=O)(=O)Nc2ccc3c(c2)N(S(=O)(=O)CC)CCC3)cc1`, the growth in experiment [1] was 89.9%; in experiment [2], 72.7%; in [3], 64.8%; in experiment [4], 80.4%; in experiment [5] it was 61.8%; in [6], 73.1%. Also, the growth was 74.9% in experiment [7], 64.8% in experiment [8], 83.4% in [9] and 103% in experiment [10].

Regarding `CCCCN(CCCC)CC(O)c1ccc(OCc2ccccc2)c2ccccc12` (stereo not given), the growth in [1] is 69.7%; in experiment [2], 19.1%; in experiment [3], 80.4%; in experiment [4] it was 96.7%; in experiment [5], 98.2%; in experiment [6], 63.6%. Moreover, the growth in experiment [7] was 101%; in [8], 95.5%; in [9], 60.8%; in experiment [10] it was 109%.

With `Ic1ccc2[nH]cc(SSc3c[nH]c4ccc(I)cc34)c2c1`, the growth in [1] was 15.6%; in experiment [2], 32%; in experiment [3], 46.6%; in experiment [4], 13.3%; in experiment [5] it was 18.3%; in [6] it was 7.98% (active). Moreover, the growth in [7] is 86.6%; in experiment [8] it was 45.4%; in experiment [9] it was 4.6% (active); in experiment [10], 40.9%.

For `CC[C@]1(O)CC2CN(CCc3c([nH]c4ccccc34)[C@@](C(=O)OC)(c3cc4c(cc3OC)N(C=O)[C@H]3[C@@](O)(C(=O)OC)[C@H](OC(C)=O)[C@]5(CC)C=CCN6CC[C@]43[C@@H]65)C2)C1` (stereo not given in full), the growth in experiment [1] was 16%; in experiment [2], 4.12% (active); in experiment [3], 38.7%; in experiment [4], 43.8%; in experiment [5] it was 8.14% (active); in [6], 35.1%. Also, the growth was -38% (active) in experiment [7], 35.6% in [8], 26% in experiment [9] and 61% in [10].

On to `Cn1c(=O)c(C#N)c(-c2ccco2)n2c(S(=O)(=O)Cc3ccccc3)nnc12`, for which the growth in experiment [1] was 78.3%; in [2], 92.5%; in experiment [3], 97.8%; in [4], 115%; in experiment [5], 82.8%; in experiment [6] it was 112%. For the same compound, the growth in experiment [7] was 90.1%; in experiment [8], 75.5%; in experiment [9] it was 92.3%; in experiment [10], 99.1%.

For the compound `COc1ccc(C2NC(=O)C(C#N)c3c2sc2c(F)cccc32)cc1` (stereo not given), the growth in experiment [1] was 33.6%; in experiment [2], 50.5%; in experiment [3], 13.6%; in experiment [4], 42.7%; in [5], 47.3%; in [6], 52.4%. Moreover, the growth in [7] is 60.6%; in [8], 36.4%; in experiment [9] it was 45.6%; in [10], 52.6%.

Take `COc1ccc(NCc2cn(-c3ccc(C(=O)O)cc3)nc2-c2ccc(C(=O)O)cc2)cc1C(F)(F)F`: the growth in experiment [1] is 105%; in experiment [2], 101%; in [3], 84%; in experiment [4], 96.4%; in experiment [5], 93.7%; in [6], 102%. The growth in experiment [7] was 94.8%; in [8], 94.3%; in [9] it was 97.4%; in experiment [10] it was 97.3%.

With `CC(=O)OC[C@]12CC[C@@H](C(=O)CBr)[C@@H]1[C@H]1CC[C@@H]3[C@@]4(C)CCCNC(C)(C)[C@@H]4CC[C@@]3(C)[C@]1(C)CC2`, the growth in experiment [1] is -74.7% [100 µM] (active); in [2], -81.9% [100 µM] (active); in [3] it was -98.3% [100 µM] (active); in experiment [4] it was -93.4% [100 µM] (active); in experiment [5], -88.6% [100 µM] (active); in [6] it was -76.6% [100 µM] (active). The growth in experiment [7] was -91.7% [100 µM] (active); in [8] it was -90.9% [100 µM] (active); in [9] it was -91.6% [100 µM] (active); in experiment [10], -86.7% [100 µM] (active).

As to `CC(C)[N+](C)(C)CC(O)COc1cccc2ccccc12` (stereo not given), the growth in experiment [1] is 97.1%; in [2], 111%; in [3] it was 109%; in experiment [4] it was 103%; in [5], 101%; in experiment [6], 92.2%. For the same compound, the growth was 107% in experiment [7], 101% in [8], 93.2% in experiment [9] and 113% in [10].

As to `CCOc1ccc2sc(NS(=O)(=O)c3ccc(N)cc3)nc2c1`, the growth in experiment [1] was 107%; in [2] it was 109%; in experiment [3], 98.2%; in experiment [4], 103%; in [5] it was 99.5%; in experiment [6] it was 119%. The growth in experiment [7] is 106%; in experiment [8], 93%; in experiment [9] it was 105%; in experiment [10], 117%.

Source of the values: PubChem BioAssay (NCI).
